Screening results (PubChem BioAssay)
Hits are enriched below; roughly 4% of the tested compounds scored in any of these assays.
Wnt bcat act = activators of Wnt/beta-catenin signaling; Wnt/beta-catenin reporter cell assay, activator, plate reader; activation, % at 9.35 µM; 300,000 compounds, 1.2% hits; in the data active means activation above about 30%, passing the limit was not always enough; inconclusive means no clear call, values can overlap the other calls;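 further: 0% = neutral control wells and 100% = positive control wells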
C2C12 statin = suppressors of simvastatin-induced myotoxicity in C2C12 myotubes; ATP luminescence, 48 h; scaled: DMSO 0, geranylgeraniol control 100; rescue of ATP level, % at 7.49 µM; 330,000 compounds, 0.78% hits;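 active means mean ATP rescue above about 67%, or every replicate alone reaching that limit, limit read from the data, passing the limit was not always enough; inconclusive means no clear call, values can overlap the other calls; inactive means mean under the limit and some replicate under it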;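 further: myotubes were challenged with 10 µM simvastatin during compound exposure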
MITF TRPM1 inh = MITF TRPM1 promoter inhibition in SK-MEL-5 cells | SK-MEL-5 TRPM1 promoter luciferase, 24 h | inhibition, % at 12.5 µM | 330,000 compounds, 0.83% hits;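 active means mean inhibition across replicates of 60% or more, whatever share of single replicates reaches that level; inconclusive means some that reach 60%, reason not given; inactive means mean inhibition across replicates below 60%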
esBAF inh = SWI/SNF esBAF complex inhibition. mouse ES cells, Bmi1-luciferase knock-in reporter, 24 h; 100% = twice the neutral-well signal. reporter increase, % at 12.5 µM. 350,000 compounds, 2% hits. AID 602393; in the data active means activation above about 40%; inconclusive means no clear call, values can overlap the other calls;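 further: 0% = median of the plate's neutral control wells and 100% = double that signal; a rise in the Bmi1 reporter signal indicates esBAF inhibition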
MITF TRPM1 HTS = increases MITF-driven TRPM1 promoter luciferase signal; SK-MEL-5 TRPM1-promoter luciferase, 24 h; % of positive control, neutral wells = 0; activation, % at 12.5 µM; 300,000 compounds, 0.75% hits; AID 588334;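 active means mean activation of at least 80% with every replicate also reaching 80%; inconclusive means mean reaches 80% but some replicate falls short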;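 further: 0% = neutral control wells and 100% = parthenolide positive control wells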
LMP1 NFkB inh = Epstein-Barr LMP1 NF-kappaB reporter inhibition; LMP1-induced NF-kappaB luciferase reporter cells, luminescence; inhibition, % at 12.5 µM; 350,000 compounds, 0.69% hits; in the data active means inhibition above about 41%; inconclusive means no clear call, values can overlap the other calls;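 further: 0% = neutral control wells and 100% = reference inhibitor control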
* hit, by the source's call; ? = inconclusive; / = no result shown.

SMILES	Wnt bcat act	C2C12 statin	MITF TRPM1 inh	esBAF inh	MITF TRPM1 HTS	LMP1 NFkB inh
O=C1C(=O)N(Cc2cccnc2)C(c2ccccn2)/C1=C(/O)c1ccccc1 (stereo not given)	4.4	134.6*	6.8	4.2	-4.4	2.6
C[C@@H]1CN([C@@H](C)CO)C(=O)Cc2cc(NC(=O)CCN3CCOCC3)ccc2O[C@H]1CN(C)Cc1ccc(Cl)c(Cl)c1	/	-18.6	/	0.3	/	/
COc1ccc2nc(C)cc(NCc3cccc(C(F)(F)F)c3)c2c1	-9.3	-122.9	69.0*	-9.9	-68.5	-12.6
CCn1c(NC(=O)c2ccc(F)cc2)c2ccccc2nc1=O	-6.6	-2.5	-0.7	3.5	-2.0	-1.7
CCSc1nc2ccccc2n1CC(N)=O	/	-0.2	0.7	-5.0	-6.0	-10.9
c1ccc(-c2ccc(-c3ccccn3)s2)nc1	-2.5	/	-44.7	11.6	45.7	-37.2
CC[C@@H](C)[C@H](CN[C@H](CNC)C(C)C)NC[C@@H](C)c1ccc(CC(C)C)cc1	-16.7	-146.0	100.1*	-30.5	-99.5	-10.9
CCc1cccc(NC(=O)CCNC(=O)Cn2ccc3ccccc3c2=O)c1	0.5	4.7	9.7	-1.4	-7.3	-5.5
CC(C)CNS(=O)(=O)c1cc(C(=O)OCC(=O)N(C)C2CCS(=O)(=O)C2)c(Cl)cc1Cl (stereo not given)	53.2*	14.9	0.2	-8.7	-1.2	-3.9
CCC(=O)NC(=S)Nc1ccc2oc(-c3ccc(OC)cc3)nc2c1	10.6	/	-54.3	/	60.0	-35.4
COc1ccc(C(=O)N2CCCCC2c2cc(C(=O)NCc3ccc(Cl)c(Cl)c3)no2)cc1 (stereo not given)	-1.4	-0.2	/	-6.4	/	/
Clc1nc2ccccc2cc1/C=N/Nc1nc2ccccc2[nH]1	63.0*	/	-18.0	/	9.0	-36.6
CC(C)Oc1ccc(C(=O)OCC(=O)c2ccc[nH]2)cc1	45.1*	34.6	-85.2	65.4*	89.3*	-9.4
O=S(=O)(Nc1ccc(-c2nc3cccnc3s2)cc1)c1ccccc1F	26.5	-0.1	-22.7	37.1	23.3	-21.8
COc1ccc(-n2nc(C(=O)c3cccs3)cc(-c3nc4ccccc4[nH]3)c2=N)cc1	-1.3	-7.4	58.9	-26.9	/	59.0*
Cc1nc2c(C#N)c(C)[nH]n2c(=O)c1Cc1ccccc1	-0.3	7.6	-0.5	-5.0	4.3	-3.3
COc1cccc(CNc2nc3cc(-c4ccc(F)cc4)sc3c(=O)n2C)c1OC	-1.1	14.5	/	7.7	/	/
CN(C)S(=O)(=O)c1ccc(C(=O)NCC2CC2(Cl)Cl)cc1 (stereo not given)	-1.2	-0.7	-2.4	-5.9	6.2	43.3*
O=C(/C=C/c1cccc(F)c1)Nc1nccs1	21.1	-10.8	-59.3	85.7*	58.5	-39.6
CC(C)c1ccc(OCC(=O)NCc2ccco2)cc1	-1.4	/	3.0	9.2	-2.6	-15.0
O=C(N/N=C/c1cccc(F)c1)c1ccc(Cl)cc1	12.7	1.9	-85.6	68.8*	96.0*	-30.6
CC(C)NS(=O)(=O)c1ccc(CCC(=O)NCc2ccc3c(c2)OCO3)cc1	/	18.3	0.4	-6.3	0.4	0.7
Clc1ccc(SCc2cc(-c3ccccc3)on2)cc1	-2.0	-8.5	-3.2	-3.6	5.0	-2.0
O=C(Cn1cnc2c(cnn2-c2ccc(Cl)cc2)c1=O)NCC1CCCO1 (stereo not given)	-1.8	84.7*	4.4	-1.3	-5.3	15.1
Cc1cncc(N2CCN(c3ccccn3)CC2)n1	0.2	-11.4	/	7.2	/	/
SMILES	Wnt bcat act	C2C12 statin	MITF TRPM1 inh	esBAF inh	MITF TRPM1 HTS	LMP1 NFkB inh
Cc1ccnc(NC(=O)CCC(=O)N(CC(=O)NCc2ccc(F)cc2)CC2CCCO2)c1 (stereo not given)	-1.0	-8.7	6.0	-1.6	-5.6	-3.9
C[C@H]1CN([C@@H](C)CO)C(=O)Cc2cc(NC(=O)C3CCCCC3)ccc2O[C@H]1CN(C)Cc1ccc(Cl)c(Cl)c1	/	22.5	/	5.4	/	/
C[C@@H]1CN([C@@H](C)CO)C(=O)CCCn2cc(nn2)CO[C@@H]1CN(C)Cc1ccc2c(c1)OCCO2	/	-6.7	/	0.6	/	/
CN(C)c1ccnc2sc3c(SCc4ccc(Cl)cc4)ncnc3c12	/	/	-86.2	/	90.8*	19.2
C[C@H]1CN([C@@H](C)CO)C(=O)c2cc(NC(=O)Nc3ccc(C(F)(F)F)cc3)ccc2O[C@H]1CN(C)C(=O)Nc1ccc(C(F)(F)F)cc1	/	-6.7	/	-2.7	/	/
COc1ccc2cc(/C=N/NC(=O)CSCc3ccc([N+](=O)[O-])cc3)c(Cl)nc2c1	1.2	-23.0	6.6	0.3	-1.9	11.0
O=C(OCC(=O)N1CCOCC1)c1cnc(Cl)c(Cl)c1	14.5	4.1	-1.7	-4.8	0.1	-6.1
CC(C)(CNC(=O)c1ccc(-c2ccccc2Cl)o1)N1CCOCC1	9.4	-36.4	-71.8	71.1*	70.3	-40.5
CC(C)c1cc(NC(=O)c2ccccc2)cc(C(C)C)c1O	-0.7	-6.1	-1.4	-1.4	2.1	58.9*
CC(=O)Oc1ccc2occ(C(=O)c3cccs3)c2c1	80.2*	29.0	-49.6	60.2*	56.4	-11.9
